Data from PubChem BioAssay AID1053118 (Broad Institute, 2014).
Results with a measured potency or affinity are listed apart. Calls of active or inactive are those of the source.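 How the source made its calls: active means fitted half-maximal concentration for ATP signal loss at most twice the top valid dose; inconclusive means flat curve between -70 and -30%, or an invalid fit; inactive means flat within ±30%, wrong direction, or potency past limit.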

assay: HepG2 cell cytotoxicity, dose response, cytotoxicity control, cherry-picks, set 5 (AID 1053118); settings: HepG2 viability, ATP luminescence, 72 h; series mostly up to 26 µM; activity change, negative = cytotoxicity: at the top concentration;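 further: 0% = neutral control wells and -100% = mitoxantrone positive control wells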

SMILES	activity change, negative = cytotoxicity
COC(=O)C[C@H]1CC[C@@H]2[C@H](COc3ccc(NC(=O)Cc4cccs4)cc3C(=O)N2C)O1	8.89% [at 23.5 µM] (inactive)
CC1(C)Cc2c(C#N)c(SCC(=O)c3ccccc3)nc(N3CCOCC3)c2CS1	1.34% (inactive)
C[C@@H]1CN([C@@H](C)CO)C(=O)c2cc(-c3ccncc3)cnc2O[C@@H]1CN(C)C(=O)Cc1cccnc1	-2.12% (inactive)
COc1cccc(-c2ccc3c(c2)[C@H]2[C@H](CCN2S(=O)(=O)c2cccc(OC)c2)[C@H](CO)N3)c1	-36.4% (inactive)
C[C@H](CO)N1C[C@H](C)[C@H](CN(C)C(=O)c2cccc(F)c2)Oc2ncc(-c3ccccc3)cc2C1=O	-4.86% (inactive)
Cc1ccc(Nc2nnc(SCc3ccccc3)s2)cc1	9.81% (inactive)
CC(C)NC(=O)N(C)C[C@H]1Oc2ccc(NC(=O)CCN3CCOCC3)cc2C(=O)N([C@H](C)CO)C[C@@H]1C	-12.2% (inactive)
C[C@H](CO)N1C[C@H](C)[C@H](CN(C)C)Oc2cc(C#C[C@@H](C)O)ccc2S1(=O)=O	-0.041% (inactive)
CN1c2ccc(-c3ccccc3)cc2[C@H]2[C@H](CCN2C(=O)CN2CCOCC2)[C@H]1CO	16.2% [at 23.5 µM] (inactive)
Cc1ccc(S(=O)(=O)N2CC[C@H]3[C@H](CO)Nc4ccc(-c5cccc(C(=O)N(C)C)c5)cc4[C@H]32)cc1	-0.705% (inactive)
C[C@H]1CN([C@@H](C)CO)C(=O)c2cc(-c3ccccc3)cnc2O[C@H]1CN(C)C(=O)c1cccc(F)c1	-13.2% (inactive)
C[C@H](O)C#Cc1ccc2c(c1)O[C@@H](CN(C)C)[C@H](C)CN([C@@H](C)CO)S2(=O)=O	4.59% (inactive)
Cc1ccc(O)c(-c2cc(-c3cccc(Br)c3)n[nH]2)c1	2.04% (inactive)
Cc1ccc([N+](=O)[O-])cc1NC(=O)CN(C(=O)c1ccccc1Cl)C1CCCCC1	-5.3% (inactive)
CN1c2ccc(-c3ccccc3)cc2[C@H]2[C@H](CCN2C(=O)CN2CCOCC2)[C@@H]1CO	-8.7% (inactive)
COC(=O)c1cn(CC(=O)NCc2ccco2)c2ccccc12	-1.99% (inactive)
c1ccc2[nH]c(SCc3cn4cccnc4n3)nc2c1	35.2% (inactive)
COc1cccc(-c2ccc3c(c2)[C@@H]2[C@@H](CCN2S(=O)(=O)c2cccc(OC)c2)[C@@H](CO)N3)c1	-7.5% (inactive)

SMILES	activity change, negative = cytotoxicity
CCOc1cccc(C(=O)Nc2ccc(N(CC)CC)cc2)c1	-13.8% (inactive)
Cc1ccc(S(=O)(=O)N2CC[C@@H]3[C@H](CO)Nc4ccc(-c5cccc(C(=O)N(C)C)c5)cc4[C@@H]32)cc1	-21.2% (inactive)
Cc1ccc(S(=O)(=O)N2CC[C@@H]3[C@H]2c2cc(-c4cccc(C(=O)N(C)C)c4)ccc2N[C@@H]3CO)cc1	-14.5% [at 23.5 µM] (inactive)
C[C@H](CO)N1C[C@H](C)[C@@H](CN(C)Cc2ccccc2)Oc2ncc(-c3ccccc3)cc2C1=O	-17.7% (inactive)
N#C[C@@H]1[C@H](c2ccccc2C2=CCCCC2)[C@@H](CO)N1S(=O)(=O)c1ccccc1	-17.5% (inactive)
C[C@@H]1CN([C@H](C)CO)C(=O)c2cc(NC(=O)CCCN(C)C)ccc2O[C@H]1CN(C)Cc1ccc(-c2ccccc2)cc1	-18.8% (inactive)
C[C@@H]1CN([C@@H](C)CO)C(=O)c2cc(NC(=O)CCCN(C)C)ccc2O[C@@H]1CN(C)Cc1ccc(-c2ccccc2)cc1	-16.2% [at 23.5 µM] (inactive)
C[C@@H]1CN([C@H](C)CO)C(=O)c2cc(NC(=O)CCCN(C)C)ccc2O[C@@H]1CN(C)Cc1ccc(-c2ccccc2)cc1	-15.6% (inactive)
COC(=O)C[C@H]1CC[C@H]2[C@H](COc3ccc(NC(=O)Cc4cccs4)cc3C(=O)N2C)O1	-12.2% (inactive)
O=S(=O)(c1ccccc1F)N1CC[C@@H]2[C@H](CO)Nc3ccc(-c4cccc(F)c4)cc3[C@@H]21	-3.15% (inactive)
O=C(NCCS(=O)(=O)N1CCN(c2ccc(F)cc2)CC1)c1ccc(Br)o1	-21.6% (inactive)
CC(NC(=O)CSc1ccc(S(=O)(=O)N2CCOCC2)cn1)c1ccc(Cl)cc1Cl (stereo unspecified)	13.9% (inactive)
C[C@@H]1CN([C@H](C)CO)C(=O)c2cccc(NC(=O)Nc3ccc(C(F)(F)F)cc3)c2O[C@H]1CN(C)C(=O)Nc1cccc2ccccc12	-18.2% (inactive)
C[C@H](CO)N1C[C@H](C)[C@H](CN(C)C(=O)Nc2cccc3ccccc23)Oc2c(NC(=O)Nc3ccc(C(F)(F)F)cc3)cccc2C1=O	-13.8% (inactive)
N#C[C@@H]1[C@@H](c2ccccc2C2=CCCCC2)[C@H](CO)N1S(=O)(=O)c1ccccc1	-11.6% (inactive)
COc1ccc(CCNC(=O)C2CCN(Cc3nc(-c4ccccc4F)oc3C)CC2)cc1OC	11.5% (inactive)
O=C(CN1CCCC1)Nc1ccc(Oc2ccc(NC(=O)CN3CCCC3)cc2)cc1	-17.1% [at 8 µM] (inactive)
NC(=O)C1=C[C@H](c2coc3ccccc3c2=O)C[C@H](OCCCCO)O1	-5.67% (inactive)
